Menin MLL FP FL – inhibitors of human menin-MLL interaction, wild-type MLL peptide | Fluorescence polarization, fluorescein-MLL peptide displacement from menin | FP activity change, % at 61.4 µM | 290,000 tested, under 10 active | AID 1766; active = well fitted curve in the direction sought with a large enough effect in the polarisation, not every such curve was filed as active; inconclusive = small, poorly fitted or top-dose-only effect, or effect the other way, or a change in a side signal; inactive = no such curve, though single readings can be large or run the other way; the % refers to the polarisation
S-ASM inh – human S-ASM enzyme inhibition | P17405 | placental ASM, HMU-PC fluorogenic substrate, 60 min | Potency, µM (highest dose often 57.5 µM), hits mostly inhibitors | actives 0.006% (n = 340,000)
Target sequence (P17405 47-631 limits assumed): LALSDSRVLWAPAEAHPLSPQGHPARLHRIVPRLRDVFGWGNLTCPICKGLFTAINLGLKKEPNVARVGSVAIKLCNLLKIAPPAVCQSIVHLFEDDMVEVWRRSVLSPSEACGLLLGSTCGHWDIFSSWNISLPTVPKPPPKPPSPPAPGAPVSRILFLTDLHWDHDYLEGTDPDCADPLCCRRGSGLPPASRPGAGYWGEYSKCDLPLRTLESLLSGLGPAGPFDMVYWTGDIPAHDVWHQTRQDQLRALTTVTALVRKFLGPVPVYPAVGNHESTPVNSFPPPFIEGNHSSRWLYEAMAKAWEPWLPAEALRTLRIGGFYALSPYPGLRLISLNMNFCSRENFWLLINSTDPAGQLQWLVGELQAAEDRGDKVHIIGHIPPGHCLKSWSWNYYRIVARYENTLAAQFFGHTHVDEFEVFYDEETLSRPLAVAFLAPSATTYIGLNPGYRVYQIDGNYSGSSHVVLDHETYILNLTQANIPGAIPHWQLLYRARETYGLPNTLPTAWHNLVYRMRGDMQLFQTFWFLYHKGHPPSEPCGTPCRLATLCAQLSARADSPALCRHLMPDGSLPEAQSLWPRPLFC
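Human placenta-derived ASM preincubated with compound 10 min at room temperature, then reacted with 9 uM (final) fluorogenic HMU-PC substrate for 60 min at 37 C. Stop solution raises pH to 10; fluorescence read at Ex 386/Em 447 nm.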
MBNL1-CUG inh – MBNL1-poly(CUG) RNA binding inhibition. TR-FRET MBNL1-His/biotin-(CUG)12 binding, 665/545 ratio. actives 0.036% (n = 280,000). Q9NR56. Potency, µM (highest dose often 57.5 µM), most hits filed as inhibitors; active = well fitted inhibition curve with a large enough effect in the signal ratio, with a control signal flat, not every such curve was filed as active; inconclusive = small, poorly fitted or top-dose-only effect, or effect the other way, or a change in a side signal; inactive = no such curve, though single readings can be large or run the other way; the % refers to the signal ratio
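MBNL1-His + Biotin-(CUG)12, cpd titration 92 nM–58 uM; Tb anti-His Ab 0.055 ng/ul, SA-XL665 5 nM (final); 60 min RT; ratiometric 665/545 nm, Ex 340 nm; normalized to buffer and full-complex controls.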
MLL CXXC-DNA inh – MLL CXXC-DNA interaction inhibition. MLL-CXXC / FITC-HOXA9 DNA fluorescence polarization. Potency, µM (titrated, usually from 115 µM), hits mostly inhibitors. actives 0.037% (n = 290,000). AID 2662. Q03164; active = well fitted inhibition curve with a large enough effect in the polarisation, with a control signal flat, not every such curve was filed as active; inconclusive = small, poorly fitted or top-dose-only effect, or effect the other way, or a change in a side signal; inactive = no such curve, though single readings can be large or run the other way; the % refers to the polarisation
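Purified MLL-CXXC (added from a 7 uM solution) was preincubated 5 min at ambient with pinned compounds in 50 mM Tris-HCl pH 7.5, 50 mM NaCl, 1 mM DTT, 0.05% BSA. Fluorescein-labeled HOX-A9 DNA (50 nM solution) followed, 30 min, then polarization read.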
Menin MLL FP TR – displaces Texas Red mutant MLL peptide from human menin | Menin + Texas Red MLL mutant peptide, fluorescence polarization | actives 0.23% (n = 270,000) | Potency, µM (doses to about 61.6 µM), hits mostly inhibitors | AID 1768 | O00255; active = well fitted inhibition curve with a large enough effect in the polarisation, with a control signal flat, not every such curve was filed as active; inconclusive = small, poorly fitted or top-dose-only effect, or effect the other way, or a change in a side signal; inactive = no such curve, though single readings can be large or run the other way; the % refers to the polarisation
Akt phos inh – blocks phosphorylation of Akt. AID 651550. activity change, % for hits at 50 µM. Neuro2A IGF-stimulated pAkt S473 HTRF, 20 min; stronger effect = lower value. actives 0.32% (n = 360,000); in the data active = activity change below about -80%; inconclusive = mostly about -51% to -80%
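Neuro2A cells (4,500/well, DMEM with 0.5% FBS) were treated with compound at a single 50 µM final concentration, stimulated with 6 nM IGF for 20 min at 37 °C, and lysed. Phospho-Akt Ser473 was read by HTRF as 665/615 ratio ×10^4.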
MLL CXXC FP-Fl – inhibitors of human MLL CXXC domain-DNA interaction | MLL CXXC-DNA binding, fluorescein FP | shares compounds with MLL CXXC-DNA inh | actives 70% (n = 200) | AID 624160 | Potency, µM (series often up to 345 µM), usual class: inhibitors; note: nearly all actives have a fitted effect of over 80% in size
MLL CXXC TxRed – inhibitors of human MLL CXXC domain-DNA interaction, Texas Red format; shares compounds with MLL CXXC-DNA inh; MLL CXXC-DNA binding, Texas Red fluorescence polarization; Potency, µM (titrated, usually from 345 µM), hits mostly inhibitors; actives 40% (n = 200); AID 624161; note: nearly all actives have a fitted effect of over 75% in size
MLL CXXC TRF – MLL CXXC-DNA interaction inhibition, HTRF readout | Potency, µM (series often up to 172 µM), hits mostly inhibitors | MLL CXXC-DNA binding, HTRF, biochemical | shares compounds with MLL CXXC-DNA inh | actives 30% (n = 210); note: nearly all actives have a fitted effect of over 80% in size
Numbers stand for hits; 0 = inactive; ? = inconclusive; - = not tested or not shown; ! = not confirmed by another sample. Shown are actives, neighbours in structure and some others; about 0.45% of the full set was active somewhere. Unless noted, calls come from the whole dose curve; as a rule, active = well fitted inhibition curve with a large enough effect; inconclusive = small, poorly fitted or top-dose-only effect; inactive = no such curve, though single readings can be large or run the other way.

SMILES	Menin MLL FP FL	S-ASM inh	MBNL1-CUG inh	MLL CXXC-DNA inh	Menin MLL FP TR	Akt phos inh	MLL CXXC FP-Fl	MLL CXXC TxRed	MLL CXXC TRF
COc1ccc(OCCOc2cccc(C=C3C(=O)NC(=O)NC3=O)c2)cc1	0	-	0	?	0	-	45µM	?	39µM
O=C(C1CCCCC1)N1Cc2ccccc2-n2nncc2C1	-	-	-	-	-	0	-	-	-
O=C(Cc1c[nH]c2ccccc12)NNCc1ccc(N(CCCl)CCCl)cc1	-	0	-	-	-	0	-	-	-
O=c1[nH]c(O)c(/C=C2\C=NN=C2c2ccccc2)c(=O)[nH]1	0	0	0	?	0	0	0	126µM	49µM
Cc1ccccc1C(=O)N1CC1C (stereo not given)	-	0	-	-	-	0	-	-	-
CC(CO)NC(=O)C1C=C2c3cccc4[nH]cc(c34)CC2N(C)C1 (stereo not given)	?	-	-	32µM	0	-	142µM	?	0
CN(C)[C@H]1C(=O)C(C(N)=O)=C(O)[C@]2(O)C(=O)C3=C(O)c4c(O)cccc4[C@@](C)(O)[C@H]3C[C@@H]12	?	-	-	0	0	-	-	-	-
CCC(C)C1O[C@]2(C=CC1C)CC1CC(C/C=C(\C)[C@H](OC3CC(OC)C(O[C@H]4CC(OC)[C@@H](O)C(C)O4)C(C)O3)[C@@H](C)/C=C/C=C3\COC4C(O)C(C)=C[C@H](C(=O)O1)[C@@]34O)O2 (stereo not given in full)	0	-	-	0	?	-	-	-	-
COC[C@H]1OC(=O)c2coc3c2[C@@]1(C)C1=C(C3=O)[C@H]2CCC(=O)[C@@]2(C)C[C@H]1OC(C)=O	?	-	-	-	10µM	-	-	-	-
N#Cc1ccc(CN2CC3(CCNCC3)C2)cc1	0	-	-	-	0	-	-	-	-
COc1ccc(N=Cc2c(O)n(Cc3ccccc3)c(=S)[nH]c2=O)c(OC)c1	?	0	-	32µM	-	0	159µM	0	0
CCc1ccccc1NC(=O)NNS(=O)(=O)c1cc(C)ccc1C	0	0	0	14µM	0	0	?	0	0
COc1cc(C=C2C(=O)NC(=O)NC2=O)ccc1O	?	0	0	?	0	0	56µM	159µM	122µM
CCOc1cc(C=C2C(=O)NC(=O)NC2=O)cc([N+](=O)[O-])c1O	0	-	?	32µM	?	-	20µM	89µM	19µM
O=c1c2ccccc2nc(CSc2ncnc3nc[nH]c23)n1-c1ccccc1	0	0	0	0	0	-84%	-	-	-
Cc1nn(Cc2ccccc2)c(Cl)c1C(=O)OCC(=O)Nc1cccc2ccccc12	0	0	0	0	0	0	-	-	-
O=c1c2ccccc2nc(CN2CCCCCC2)n1-c1ccc(F)cc1	0	0	0	0	18µM	0	-	-	-
Cc1cc(/C=C2\C(=O)NC(=O)N(c3ccccc3F)C2=O)c(C)n1-c1cc(C(=O)O)cc(C(=O)O)c1	0	0	0	13µM	0	0	8µM	22µM	24µM
COCCNC(=O)c1c(N)n(Cc2ccco2)c2nc3ccccc3nc12	?	0	?	0	0	0	-	-	-
COc1cccc2c1cc([N+](=O)[O-])c1c(C(=O)O)cc3c(c12)OCO3	?	0	-	-	?	0	-	-	-
Cc1cc(/C=C2\C(=O)NC(=O)N(c3ccccc3)C2=O)c(C)n1-c1ccc(C(=O)O)c(Cl)c1	0	0	0	?	0	0	0	113µM	0
ClCC1CO1 (stereo not given)	0	-	-	0	0	-	-	-	-
O=c1c2ccccc2nc(CSc2ncnc3nc[nH]c23)n1-c1ccccc1Cl	0	0	0	0	0	0	-	-	-
O=C(c1ccco1)c1cn(Cc2ccccc2)c2ccccc12	0	0	0	0	?	-87%	-	-	-
COc1cccc(-n2c(CN3CCOCC3)nc3ccc([N+](=O)[O-])cc3c2=O)c1	0	0	?	0	0	0	-	-	-
